Data on 39 compounds can be found in PubChem BioAssay (NCI).

This is part of a sample that, as a whole, favours compounds with a hit. Of some 83,000 tested, about 20% had one in any assay.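 Values shown are percent growth following 48 h exposure of cells in 96-well plates to a single concentration of compound; below 10 was considered active.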 Active and inactive are the calls of the source.

One assay concerns PC-3 prostate. The assay can be described thus: NCI-60 one-dose screen, 48 h (100 = growth as untreated, 0 = no growth, -100 = all killed). The following applies: 10 µM unless noted.
With `Nc1c(C(=O)c2ccc(F)cc2)sc2nc3c(cc12)CCCC3`, the growth was 80.7% (inactive).

Consider `COc1cccc(/C=C2\SC(N3CCN(c4ccccn4)CC3)=NC2=O)c1`, for which the growth is 88.9% (inactive).

Turning to `CCCC(C(=O)OCC)C(C)OC(=O)OCC` (stereo not drawn), the growth was 102% (inactive).

Consider `O=C(/C=C/CN1CCOCC1)Nc1cc2c(Nc3cccc(Cl)c3F)ncnc2cc1OCCOC(F)F`, for which the growth is 58.9% (inactive).

Turning to `COc1ccc(-c2nc3sccn3c2-c2ccnc(NCCCNS(=O)(=O)c3ccc4ccccc4c3)n2)cc1`, the growth was 66.8% (inactive).

Turning to `CC(CCc1ccccc1)NC(=O)c1n[nH]c(=O)c2ccccc12` (stereo not drawn), the growth was 95.7% (inactive).

Turning to `Cc1cc(NC(=O)COC(=O)c2sc3cc(F)ccc3c2Cl)no1`, the growth is 101% (inactive).

Take `COc1ccc(C(=O)c2cc(OC)c(OC)c(OC)c2)cc1/C=C/C(=O)c1ccc2c(c1)OCO2`: the growth was 24% (inactive).

As for `COc1ccc(/C=C/c2cc(N3CCOCC3)c3cc(F)c(F)cc3n2)cc1OC`, the growth was 38.7% (inactive).

For the compound `CCn1cc(C(=O)O)c(=O)c2cc(F)c(N3CCN(S(=O)(=O)c4c(C)cc(C)cc4C)CC3)cc21`, the growth was 61.4% (inactive).

`O=C(Nc1cc(C(F)(F)F)cc(C(F)(F)F)c1)Nc1ccc(OCc2nnc(-c3ccc(Cl)cc3)o2)c(F)c1`: the growth is 3.89% (active).

On to `O=C(c1ccncc1)N1N=C(c2ccc(Cl)cc2)CC1c1c[nH]c2ccccc12` (stereo not drawn), for which the growth is 82.8% (inactive).

In the case of `CC(Br)C(OC(=O)c1ccccc1Cl)c1cc2c(cc1Br)OCO2` (stereo not drawn), the growth is 82.8% (inactive).

For the compound `CCC(c1ccc(OC)cc1)C(CC)c1ccc(O)c(CN2CCCC2)c1` (stereo not drawn), the growth is 24.4% (inactive).

On to `CC(C)(C)OC(=O)N[C@@H](Cc1ccccc1)C(=O)N(Cc1ccccc1)C1(C(=O)NCc2ccccc2)CCN(Cc2ccccc2)CC1`, for which the growth was 1.58% (active).

As to `Cn1c(-c2nonc2NC(=O)c2ccc(F)cc2)nc2ccccc21`, the growth is 101% (inactive).

For `c1ccn2nnnc2c1`, the growth was 97.6% (inactive).

As for `c1cncc(CNc2ccccc2-c2nnc(Nc3ccc4c(c3)OCCO4)o2)c1`, the growth is 36.5% (inactive).

On to `COc1cc2nc(SCc3cc(OC)c(OC)c(OC)c3)n(Cc3ccccc3)c(=O)c2cc1OC`, for which the growth is 48.8% (inactive).

For the compound `COc1ccc(C(=O)N2CCN(C(=O)c3cc(OC)c(OC)c(OC)c3)CC2)cc1OCCCCOc1cc2c(cc1OC)C(=O)N1CCC[C@H]1C=N2`, the growth was 104% (inactive).

Consider `O=S(=O)(NCCNc1cc(-c2cn(-c3ccccc3)nc2-c2ccccc2)ccn1)c1cccc2ccccc12`, for which the growth was 15.3% (inactive).

Regarding `O=S(=O)(NCCNc1nccc(-c2c(-c3ccccc3)nc3sccn23)n1)c1ccc(O)cc1`, the growth was 57.9% (inactive).

On to `Cc1ccc2c(c1)C(C)Cc1c(N(C)C)ncnc1N2C` (stereo not drawn), for which the growth is 32.8% (inactive).

For the compound `CCN(CC)c1cc(/C=C/c2ccc(OC)c(OC)c2)nc2cc(F)c(F)cc12`, the growth is 65.6% (inactive).

For `COc1ccc(-c2nc3sccn3c2-c2ccnc(NCCCNS(=O)(=O)c3ccc(C)cc3)n2)cc1`, the growth is 31.5% (inactive).

For the compound `C=C1C(=O)O[C@H]2[C@H]1CC/C(Cn1cc(-c3ccc(N)cc3)nn1)=C\CC[C@@]1(C)O[C@@H]21`, the growth is 24.1% (inactive).

On to `CC(C)N(Cc1ccc(CN(C(=O)CCl)C(C)C)cc1)C(=O)CCl`, for which the growth was 29.7% (inactive).

Consider `COc1ccc(NC(=S)/N=c2\oc3c(OC)cccc3cc2-c2cc3ccccc3[nH]2)cc1`, for which the growth is 58.4% (inactive).

In the case of `Cc1cnc(NC(=O)C(Cc2ccccc2)NC(=O)c2ccccc2)s1` (stereo not drawn), the growth is 70.7% (inactive).

For the compound `CC(C)C[C@H](NC(=O)Cn1ccc(NCc2ccccc2)cc1=O)B(O)O`, the growth was 49.2% (inactive).

Take `CN1CCN(CCCOc2ccc3nc(Nc4ccc(C(F)(F)F)c(Cl)c4)ccc3c2)CC1`: the growth is 8.45% (active).

On to `O=C(CCCn1c2c(sc3ccccc32)c(=O)n2nnc(-c3ccccc3)c12)NCCc1cnc[nH]1`, for which the growth is -84.5% (active).

For the compound `CC1Cc2c(N(C)C)ncnc2N(C)c2ccc(Cl)cc21` (stereo not drawn), the growth was 32.9% (inactive).

`O=C(Nc1ccc(F)cc1)c1cc([N+](=O)[O-])ccc1O`: the growth is 54.7% (inactive).

In the case of `CC(=O)Nc1ccc2c(c1)/C(=C\C=C/c1ccc([N+](C)(C)C)cc1)c1ccccc1-2`, the growth is 68.4% (inactive).

`COc1ccc(-c2nc3sccn3c2-c2ccnc(NCCNS(=O)(=O)c3ccc(C(F)(F)F)cc3)n2)cc1`: the growth is 9.86% (active).

For `O=C1C2=C(C(=O)c3c(O)ccc(O)c31)N(c1cccnc1)Cc1ccccc1O2`, the growth is -31.7% (active).

Regarding `CC(=O)Nc1ccc(S(=O)(=O)NC(CCC(=O)Nc2ccc(Cl)cc2)C(=O)O)cc1` (stereo not drawn), the growth is 97.5% (inactive).

In the case of `COc1ccc(-c2cn[nH]c2-c2cc(OC)c3c(c2)OCCO3)cc1`, the growth was 28.4% (inactive).

For the next assay, the system named is SK-MEL-5 melanoma. The description is as above. The following applies: 10 µM unless noted.
On to `Nc1c(C(=O)c2ccc(F)cc2)sc2nc3c(cc12)CCCC3`, for which the growth was 89.2% (inactive).

As for `COc1cccc(/C=C2\SC(N3CCN(c4ccccn4)CC3)=NC2=O)c1`, the growth is 97.1% (inactive).

`CCCC(C(=O)OCC)C(C)OC(=O)OCC` (stereo not drawn): the growth is 103% (inactive).

For the compound `O=C(/C=C/CN1CCOCC1)Nc1cc2c(Nc3cccc(Cl)c3F)ncnc2cc1OCCOC(F)F`, the growth is 86.9% (inactive).

As to `COc1ccc(-c2nc3sccn3c2-c2ccnc(NCCCNS(=O)(=O)c3ccc4ccccc4c3)n2)cc1`, the growth is 42.3% (inactive).

As to `CC(CCc1ccccc1)NC(=O)c1n[nH]c(=O)c2ccccc12` (stereo not drawn), the growth was 98.9% (inactive).

For the compound `Cc1cc(NC(=O)COC(=O)c2sc3cc(F)ccc3c2Cl)no1`, the growth was 110% (inactive).

As to `COc1ccc(C(=O)c2cc(OC)c(OC)c(OC)c2)cc1/C=C/C(=O)c1ccc2c(c1)OCO2`, the growth is 8.97% (active).

With `COc1ccc(/C=C/c2cc(N3CCOCC3)c3cc(F)c(F)cc3n2)cc1OC`, the growth is 26.2% (inactive).

Take `CCn1cc(C(=O)O)c(=O)c2cc(F)c(N3CCN(S(=O)(=O)c4c(C)cc(C)cc4C)CC3)cc21`: the growth was 79.5% (inactive).

`O=C(Nc1cc(C(F)(F)F)cc(C(F)(F)F)c1)Nc1ccc(OCc2nnc(-c3ccc(Cl)cc3)o2)c(F)c1`: the growth is -29.6% (active).

Take `O=C(c1ccncc1)N1N=C(c2ccc(Cl)cc2)CC1c1c[nH]c2ccccc12` (stereo not drawn): the growth was 93.3% (inactive).

On to `CC(Br)C(OC(=O)c1ccccc1Cl)c1cc2c(cc1Br)OCO2` (stereo not drawn), for which the growth was 87% (inactive).

In the case of `CCC(c1ccc(OC)cc1)C(CC)c1ccc(O)c(CN2CCCC2)c1` (stereo not drawn), the growth is -91.8% (active).

With `CC(C)(C)OC(=O)N[C@@H](Cc1ccccc1)C(=O)N(Cc1ccccc1)C1(C(=O)NCc2ccccc2)CCN(Cc2ccccc2)CC1`, the growth is 24.3% (inactive).

Regarding `Cn1c(-c2nonc2NC(=O)c2ccc(F)cc2)nc2ccccc21`, the growth was 97.2% (inactive).

On to `c1ccn2nnnc2c1`, for which the growth is 103% (inactive).

On to `c1cncc(CNc2ccccc2-c2nnc(Nc3ccc4c(c3)OCCO4)o2)c1`, for which the growth was -9.92% (active).

`COc1cc2nc(SCc3cc(OC)c(OC)c(OC)c3)n(Cc3ccccc3)c(=O)c2cc1OC`: the growth is -8.17% (active).

Turning to `COc1ccc(C(=O)N2CCN(C(=O)c3cc(OC)c(OC)c(OC)c3)CC2)cc1OCCCCOc1cc2c(cc1OC)C(=O)N1CCC[C@H]1C=N2`, the growth was 71% (inactive).

As to `O=S(=O)(NCCNc1cc(-c2cn(-c3ccccc3)nc2-c2ccccc2)ccn1)c1cccc2ccccc12`, the growth was 26.5% (inactive).

Consider `O=S(=O)(NCCNc1nccc(-c2c(-c3ccccc3)nc3sccn23)n1)c1ccc(O)cc1`, for which the growth was 7.89% (active).

With `Cc1ccc2c(c1)C(C)Cc1c(N(C)C)ncnc1N2C` (stereo not drawn), the growth is 15% (inactive).

In the case of `CCN(CC)c1cc(/C=C/c2ccc(OC)c(OC)c2)nc2cc(F)c(F)cc12`, the growth is 93.3% (inactive).

With `COc1ccc(-c2nc3sccn3c2-c2ccnc(NCCCNS(=O)(=O)c3ccc(C)cc3)n2)cc1`, the growth was -5.18% (active).

Consider `C=C1C(=O)O[C@H]2[C@H]1CC/C(Cn1cc(-c3ccc(N)cc3)nn1)=C\CC[C@@]1(C)O[C@@H]21`, for which the growth is 35.3% (inactive).

With `CC(C)N(Cc1ccc(CN(C(=O)CCl)C(C)C)cc1)C(=O)CCl`, the growth was 17.9% (inactive).

Take `COc1ccc(NC(=S)/N=c2\oc3c(OC)cccc3cc2-c2cc3ccccc3[nH]2)cc1`: the growth was 72.1% (inactive).

`Cc1cnc(NC(=O)C(Cc2ccccc2)NC(=O)c2ccccc2)s1` (stereo not drawn): the growth is 25.5% (inactive).

For `CC(C)C[C@H](NC(=O)Cn1ccc(NCc2ccccc2)cc1=O)B(O)O`, the growth is -9.84% (active).

`CN1CCN(CCCOc2ccc3nc(Nc4ccc(C(F)(F)F)c(Cl)c4)ccc3c2)CC1`: the growth is 34.1% (inactive).

Take `O=C(CCCn1c2c(sc3ccccc32)c(=O)n2nnc(-c3ccccc3)c12)NCCc1cnc[nH]1`: the growth was -67.1% (active).

For `CC1Cc2c(N(C)C)ncnc2N(C)c2ccc(Cl)cc21` (stereo not drawn), the growth was 11.1% (inactive).

Take `O=C(Nc1ccc(F)cc1)c1cc([N+](=O)[O-])ccc1O`: the growth was 30% (inactive).

In the case of `CC(=O)Nc1ccc2c(c1)/C(=C\C=C/c1ccc([N+](C)(C)C)cc1)c1ccccc1-2`, the growth was 36.1% (inactive).

With `COc1ccc(-c2nc3sccn3c2-c2ccnc(NCCNS(=O)(=O)c3ccc(C(F)(F)F)cc3)n2)cc1`, the growth is -94.1% (active).

On to `O=C1C2=C(C(=O)c3c(O)ccc(O)c31)N(c1cccnc1)Cc1ccccc1O2`, for which the growth is 11.4% (inactive).

Consider `CC(=O)Nc1ccc(S(=O)(=O)NC(CCC(=O)Nc2ccc(Cl)cc2)C(=O)O)cc1` (stereo not drawn), for which the growth is 97.7% (inactive).

Turning to `COc1ccc(-c2cn[nH]c2-c2cc(OC)c3c(c2)OCCO3)cc1`, the growth was 25.4% (inactive).
